MITF primary: inhibitors of human MITF | O75030 | AlphaScreen MITF homodimerization, bead proximity signal | inhibition, % at 2.6 µM | 650,000 compounds, 0.91% hits; in the data active means inhibition above about 50%
TEAD-YAP block: TEAD-YAP interaction inhibition; HEK-TIYL cells, TEAD-Gal4/YAP UAS-luciferase luminescence; inhibition, % at 9.12 µM; 640,000 compounds, 1.4% hits; AID 1259422; in the data active means inhibition above about 32%
GPR151 activ: human GPR151 activation; AID 1508602; activation, % at 11.2 µM; 650,000 compounds, 1% hits; Q8TDV0; PathHunter beta-arrestin GPR151 cells, luminescence; in the data active means activation above about 4.9%
FBW7 act: activators of human E3 ligase FBW7; AlphaScreen FBW7–phospho-cyclin E peptide binding, activator screen; normalized activity (activation), % at 26.1 µM; 650,000 compounds, 0.13% hits; AID 1259310; in the data active means normalized activity above about 1.9%;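 further: purified mutant Fbw7 with reduced substrate affinity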
Target sequence (Q969H0 whole entry, looked up): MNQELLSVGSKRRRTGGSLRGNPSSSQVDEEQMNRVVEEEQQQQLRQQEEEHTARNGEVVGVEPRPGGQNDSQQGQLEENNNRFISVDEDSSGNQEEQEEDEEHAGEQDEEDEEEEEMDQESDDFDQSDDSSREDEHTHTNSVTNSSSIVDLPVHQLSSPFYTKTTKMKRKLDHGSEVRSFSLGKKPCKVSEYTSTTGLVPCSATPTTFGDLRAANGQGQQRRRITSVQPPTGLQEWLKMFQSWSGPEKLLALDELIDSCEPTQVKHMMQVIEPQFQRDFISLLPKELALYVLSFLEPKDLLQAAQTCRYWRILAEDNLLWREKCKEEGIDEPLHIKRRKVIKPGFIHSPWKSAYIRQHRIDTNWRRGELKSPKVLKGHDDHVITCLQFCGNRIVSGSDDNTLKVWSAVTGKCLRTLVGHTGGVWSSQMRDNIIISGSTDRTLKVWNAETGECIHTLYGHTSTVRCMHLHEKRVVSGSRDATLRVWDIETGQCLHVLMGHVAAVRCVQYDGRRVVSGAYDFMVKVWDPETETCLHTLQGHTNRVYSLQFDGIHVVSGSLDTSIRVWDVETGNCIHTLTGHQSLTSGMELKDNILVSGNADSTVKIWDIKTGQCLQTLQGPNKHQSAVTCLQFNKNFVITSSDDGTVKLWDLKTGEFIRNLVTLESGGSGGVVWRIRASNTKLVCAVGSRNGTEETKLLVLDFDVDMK
MITF inh conf: human MITF inhibition, confirmation; inhibition, % at 2.6 µM; AlphaScreen MITF homodimerization, biotin/His-MITF beads; 4,700 compounds, 16% hits; shares compounds with MITF primary; AID 1259372;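 active means inhibition above a cutoff derived from the DMSO control wells, cut at about 28% in these data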;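 further: inhibitors lower the bead chemiluminescence by keeping MITF from dimerizing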
AS interf DR: AlphaScreen optical interference, dose response counter-screen. 480 compounds, 6% hits. AID 1259373. shares compounds with MITF primary. IC50, µM. AlphaScreen optical interference counterscreen, cell-free; call rule not given here
AS interf ctr: optically interferes with AlphaScreen signal; shares compounds with MITF primary; LysRS AlphaScreen counterscreen, signal interference, triplicate; inhibition, % at 2.6 µM; 4,700 compounds, 7.6% hits; AID 1259376;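 active means inhibition above a cutoff derived from the DMSO control wells, cut at about 30% in these data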
Hits are given with their value; . = inactive; / = not tested or not shown. Compounds with a hit are over-represented: about 3.4% of the library has one in this group of screens.

SMILES | MITF primary | TEAD-YAP block | GPR151 activ | FBW7 act | MITF inh conf | AS interf ctr | others
O=C(CC(O)(C(F)(F)F)C(F)(F)F)Nc1ccccc1Br | . | . | . | . | / | /
COc1ccc(OC)c(/C(O)=C/C(=O)C(=O)Nc2ccccc2F)c1 | . | . | . | . | / | /
Cc1cc(S(=O)(=O)NCc2ccsc2)ccc1F | . | . | . | . | / | /
COc1cc(CN2CCN(Cc3cccc(Cl)c3)CC2)cc(OC)c1 | 73 | . | . | . | . | .
c1ccc(COc2ccc(OCCN3CCNCC3)cc2)cc1 | 70 | . | . | . | . | .
O=C(CN1CCCCC1)Nc1c2c(nc3ccccc13)N(c1ccccc1)CC2 | . | . | . | . | / | /
COc1nccnc1NS(=O)(=O)c1ccc(NC(=O)c2ccc([N+](=O)[O-])c(C)c2)cc1 | 59 | . | . | . | 34 | . | AS interf DR=.
Cc1ccc(OCCCN2CCNCC2)c(Br)c1 | 69.2 | . | . | . | . | .
COc1ccc(Cl)cc1-n1c(C)nc2cc(C(=O)NCCc3ccccc3)ccc21 | . | . | . | . | / | /
OC1CCC(Nc2nccn3c(-c4ccc(F)cc4)cnc23)CC1 (centres undefined) | . | . | . | . | / | /
COc1cc(CN(C)CCN(C)C)cc(OC)c1O | 55 | . | . | . | . | .
Cc1ccc(Nc2nc(C(=O)N3CCN(c4ccccc4)CC3)cs2)cc1 | . | . | . | . | / | /
COc1ccc(CN2CCN(Cc3ccccc3F)CC2)c(OC)c1 | 81 | . | . | . | . | .
COc1ccc(/C=N/NC(=O)c2cccnc2)cc1CN1CCN(c2ccc(F)cc2)CC1 | . | . | . | . | / | /
COC(=O)c1ccc(OCCCCN2CC(C)OC(C)C2)cc1 (centres undefined) | 54 | . | . | . | . | .
CCOc1ccc(-c2cn3nc(COc4ccc(Cl)cc4Cl)n4c3c2CCCC4)cc1 | 59 | . | . | . | . | .
Cc1cccc(OCC(=O)Nc2cc(C)c(C)cc2O)c1 | 98 | . | . | . | . | .
CN(Cc1ccn[nH]1)C(=O)CCC1(Cc2ccc(-c3ccccc3)cc2)CCC(=O)N1 (centres undefined) | . | . | . | . | / | /
CCC(=O)N1CCc2cc(S(=O)(=O)N3CC(C)CC(C)C3)ccc21 (centres undefined) | 80.9 | . | . | . | . | .
COc1cc(CN2CCN(Cc3ccccc3Br)CC2)cc(OC)c1O | 68 | . | . | . | . | .
O=C(Nc1ccccc1C(F)(F)F)c1ccc(NC(=O)c2ccccc2C(=O)O)cc1 | 56 | . | . | . | . | .
c1ccc(Oc2cccc(CN3CCN(Cc4ccco4)CC3)c2)cc1 | 69 | . | . | . | . | .
c1ccc(CCNc2ccc(-c3cccnc3)cn2)cc1 | . | . | . | . | / | /
CN(CCc1ccccc1)C1CCCN(Cc2ccc(CO)o2)C1 (centres undefined) | . | . | . | . | / | /
CCOc1ccc(Oc2cc(NC(=O)c3cnn4c3NC(c3cccs3)CC4C(F)(F)F)cc([N+](=O)[O-])c2)cc1 (centres undefined) | . | . | . | . | / | /
SMILES | MITF primary | TEAD-YAP block | GPR151 activ | FBW7 act | MITF inh conf | AS interf ctr | others
COc1ccc(S(=O)(=O)N2CCN(c3ccccc3F)CC2)cc1 | . | . | . | . | / | /
CC1CCCC(N2CCN(Cc3ccc(Cl)cc3)CC2)C1 (centres undefined) | 72.7 | . | . | . | . | .
Cc1nc(C)c(C(=O)Nc2ccc(Br)cc2)o1 | 55.9 | . | . | . | . | .
O=C(Sc1cccc2cccnc12)N1CCOCC1 | . | . | . | . | / | /
N#Cc1cccc(NC(=O)CSc2nncs2)c1 | 53 | . | . | . | . | .
CC(C)(C)C(=O)CN1C(=O)COc2ccccc21 | 67 | . | . | . | . | .
COc1cc(OC)c(OC)cc1CN1CCN(Cc2cccc(C)c2)CC1 | 83 | . | . | . | . | .
COCCn1c(=S)[nH]c2cc(C(=O)NCc3ccc(F)cc3)ccc2c1=O | . | . | . | . | / | /
CC(=O)c1ccc(NC(=O)NNC(=O)c2ccccc2-n2cccc2)cc1 | . | . | . | . | / | /
CCOC(=O)c1c(C)oc2ccc(N(C(=O)c3ccc(C)cc3)S(=O)(=O)c3cccc([N+](=O)[O-])c3)cc12 | . | . | . | . | / | /
COC(=O)C1(C)NC(c2ccc(O)c(OC)c2)C2C(=O)N(C)C(=O)C21 (centres undefined) | . | . | . | . | / | /
CC1CCCCN1C(=O)c1ccc(Oc2cnccn2)cc1 (centres undefined) | 75.4 | . | . | . | . | .
Clc1cccc(Cl)c1OCCCCn1ccnc1 | 52 | . | . | . | . | .
COc1ccc(C)cc1NC(=O)CN(c1ccccc1OC)S(C)(=O)=O | . | . | . | . | / | /
O=C(CN1CCN(Cc2ccc(Cl)c(Cl)c2)CC1)c1ccco1 | 60.6 | . | . | . | . | .
O=C1CCCN1CCn1cnc2c(NCc3nc4ccccc4[nH]3)nc(Nc3ncccn3)nc21 | . | . | . | . | / | /
O=c1c(-c2cnn(-c3ccccc3)c2)coc2c(O)c(O)ccc12 | . | . | . | . | / | /
CC(NC(=O)CN(C)C1CCN(C)CC1)c1ccccc1 (centres undefined) | 59.3 | . | . | . | . | .
CSc1nc(NN)c2c3c(sc2n1)CN(C)CC3 | 73.8 | . | . | . | . | .
CCN(Cc1ccccc1)C(=O)C1CCN(Cc2cccc(OC)c2)CC1 | 52.1 | . | . | . | . | .
C/C(CC(=O)Nc1ccc(F)cc1F)=N\NC(=O)c1ccc([N+](=O)[O-])cc1 | . | . | . | . | / | /
CC(=O)Nc1nnc(-c2cccc([N+](=O)[O-])c2)s1 | . | . | . | . | / | /
O=C(CNCCN1CCOCC1)Nc1ccc2c(c1)OCO2 | 87 | . | . | . | . | .
CN1CCN(CC(=O)N/N=C\c2ccccc2O)CC1 | . | . | . | . | / | /
Cc1ccccc1-c1coc2cc(O)ccc2c1=O | . | . | . | . | / | /
SMILES | MITF primary | TEAD-YAP block | GPR151 activ | FBW7 act | MITF inh conf | AS interf ctr | others
COc1ccc(CN2CCN(CC(C)C)C(CCO)C2)c(OC)c1OC (centres undefined) | . | . | . | . | / | /
Cc1cccc(NCc2ccc(O)c3ncccc23)n1 | 74 | . | . | . | 53 | 91
COc1cc(C(=O)/C=C/Nc2ccc(O)cc2C)cc(OC)c1OC | . | . | . | . | / | /
CCOc1cc(CN2CCN(Cc3ccccc3[N+](=O)[O-])CC2)ccc1OC | 71 | . | . | . | . | .
CCc1ccc(C2=NN(CCC(=O)NCCC3=CCCCC3)C(=O)CC2)cc1 | . | . | . | . | / | /
C/C(=N\Nc1ccc(C(F)(F)F)cn1)c1ccccn1 | 57.9 | 86.6 | . | . | . | 35.3
CCN1CCN(CCOCCOc2ccc(I)cc2)CC1 | 81.4 | . | . | . | . | .
O=C(Nc1c2c(nn1-c1cccc(Cl)c1)CSC2)c1ccc(Br)o1 | 53 | . | . | . | . | .
O=C1c2ccccc2C(=O)N1CCOc1ccccc1F | . | . | . | . | / | /
Cc1nn2c(nc(=O)c3ccccc32)/c1=C/c1c(O)n(C)c(=O)n(C)c1=O | . | . | . | . | / | /
COc1cccc(CN2CCN(Cc3cc(OC)ccc3OC)CC2)c1 | 75 | . | . | . | . | .

Screens (PubChem)
